Common to all, as to experiment: DAPPL (digital affinity profiling via proximity ligation, sequencing); 10 mM Tris-HCl pH 7.5, 50 mM NaCl, 1 mM DTT, 4% glycerol, room temperature, 30 min; GST-TFs on glutathione beads, 16-mer random dsDNA library, 0.1% formaldehyde crosslink after washing; high values mean tight binding
Holding throughout (details): protein: recombinant; tags: N-terminal GST; dsDNA, one strand shown

Test [1] addresses T1, FEV (Homo sapiens, UniProt Q99581 1-238).
T1 sequence: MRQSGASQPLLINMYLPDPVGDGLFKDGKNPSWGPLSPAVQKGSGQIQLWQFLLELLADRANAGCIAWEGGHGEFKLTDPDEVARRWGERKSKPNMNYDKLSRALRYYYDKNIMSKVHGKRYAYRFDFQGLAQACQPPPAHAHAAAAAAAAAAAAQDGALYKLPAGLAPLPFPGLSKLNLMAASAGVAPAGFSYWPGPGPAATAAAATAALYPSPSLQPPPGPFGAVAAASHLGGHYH
In outline: (§1)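 Beads coated with glutathione captured GST-fused human transcription factors that had been expressed in yeast, and the factors were then given DNA barcodes and pooled with a tag-only sample. The pools were incubated with 200 nmole of a random double-stranded 16-mer DNA library in Tris/NaCl/DTT/glycerol buffer for 30 min at room temperature, washed, crosslinked with 0.1% formaldehyde and proximity-ligated with BsaI/T4 ligase at 37 °C for 1 h. PCR amplification and Illumina NextSeq500 sequencing came last. Binding signal is each hexamer's read frequency for a factor divided by its frequency for the tag-only sample.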

Test [2] has as its target ETV5 (Homo sapiens, UniProt P41161 1-510). In short, it runs like this:
as §1

The target of test [3] is T2, SPIC (Homo sapiens, UniProt Q8N5J4 1-248).
T2 sequence: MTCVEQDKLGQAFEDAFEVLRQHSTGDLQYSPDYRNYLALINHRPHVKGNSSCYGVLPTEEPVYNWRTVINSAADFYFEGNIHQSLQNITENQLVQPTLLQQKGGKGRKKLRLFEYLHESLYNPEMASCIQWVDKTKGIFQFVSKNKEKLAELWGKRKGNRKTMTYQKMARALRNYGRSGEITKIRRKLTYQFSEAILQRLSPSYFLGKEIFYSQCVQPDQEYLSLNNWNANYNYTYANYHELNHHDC
In short, it runs like this:
as §1

In test [4] the target is ELF4 (Homo sapiens, UniProt Q99607 1-663). In outline:
as §1

Test [5] has as its target T3, ELK4 (Homo sapiens, UniProt P28324-2 1-405).
T3 sequence: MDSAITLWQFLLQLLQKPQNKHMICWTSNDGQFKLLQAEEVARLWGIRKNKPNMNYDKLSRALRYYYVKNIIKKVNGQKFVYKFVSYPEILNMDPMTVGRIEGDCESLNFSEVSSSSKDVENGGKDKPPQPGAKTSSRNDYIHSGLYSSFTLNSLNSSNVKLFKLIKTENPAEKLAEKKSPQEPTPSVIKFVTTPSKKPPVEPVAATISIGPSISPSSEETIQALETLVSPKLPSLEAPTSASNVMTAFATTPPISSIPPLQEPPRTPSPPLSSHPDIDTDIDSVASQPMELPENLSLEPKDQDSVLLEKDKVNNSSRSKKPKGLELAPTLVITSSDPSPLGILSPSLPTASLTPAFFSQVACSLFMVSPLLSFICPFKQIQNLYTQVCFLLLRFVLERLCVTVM
In outline: as §1

For test [6], the target named is T4, ETV2 (Homo sapiens, UniProt O00321 1-342).
T4 sequence: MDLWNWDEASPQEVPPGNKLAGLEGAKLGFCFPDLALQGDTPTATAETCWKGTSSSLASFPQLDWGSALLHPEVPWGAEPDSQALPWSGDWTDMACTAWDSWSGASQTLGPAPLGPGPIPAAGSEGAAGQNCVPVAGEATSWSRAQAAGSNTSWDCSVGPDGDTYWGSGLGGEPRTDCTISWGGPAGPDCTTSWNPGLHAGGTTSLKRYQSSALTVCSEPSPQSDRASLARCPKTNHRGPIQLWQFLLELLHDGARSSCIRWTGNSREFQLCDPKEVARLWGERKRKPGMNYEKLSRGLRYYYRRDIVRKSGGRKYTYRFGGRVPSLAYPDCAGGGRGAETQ
In outline: as §1

For test [7], the target named is T5, ELF3 (Homo sapiens, UniProt P78545 1-371).
T5 sequence: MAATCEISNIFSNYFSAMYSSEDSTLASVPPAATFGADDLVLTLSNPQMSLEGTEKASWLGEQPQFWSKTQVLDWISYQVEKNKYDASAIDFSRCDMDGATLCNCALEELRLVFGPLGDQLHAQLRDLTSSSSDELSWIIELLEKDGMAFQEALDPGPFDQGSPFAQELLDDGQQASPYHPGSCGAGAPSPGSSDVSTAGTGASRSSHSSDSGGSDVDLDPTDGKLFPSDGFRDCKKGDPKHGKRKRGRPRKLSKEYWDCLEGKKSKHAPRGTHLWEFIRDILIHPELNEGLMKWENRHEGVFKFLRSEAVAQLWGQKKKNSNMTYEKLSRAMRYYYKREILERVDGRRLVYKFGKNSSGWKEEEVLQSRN
In outline:
as §1

In test [8] the target is ETV1 (Homo sapiens, UniProt P50549 1-477). In short, it runs like this: as §1

The text below walks through data of paper PMC7862700, “An all-to-all approach to the identification of sequence-specific readers for epigenetic DNA modifications on cytosine”.

ETV5, sequence (P41161 whole entry): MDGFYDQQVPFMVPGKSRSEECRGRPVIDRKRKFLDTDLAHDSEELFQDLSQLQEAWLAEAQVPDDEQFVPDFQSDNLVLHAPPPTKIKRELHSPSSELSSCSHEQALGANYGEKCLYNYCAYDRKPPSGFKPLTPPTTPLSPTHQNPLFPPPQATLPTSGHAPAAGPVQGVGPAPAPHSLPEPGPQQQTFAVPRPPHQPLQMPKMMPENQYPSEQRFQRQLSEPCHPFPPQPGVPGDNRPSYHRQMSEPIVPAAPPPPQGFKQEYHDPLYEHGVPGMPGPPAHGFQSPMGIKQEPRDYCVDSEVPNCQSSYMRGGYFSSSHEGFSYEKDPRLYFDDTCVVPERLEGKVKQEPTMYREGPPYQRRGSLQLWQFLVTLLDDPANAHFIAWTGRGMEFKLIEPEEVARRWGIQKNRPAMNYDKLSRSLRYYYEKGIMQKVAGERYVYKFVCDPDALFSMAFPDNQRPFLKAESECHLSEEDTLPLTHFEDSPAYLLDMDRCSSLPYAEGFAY
ETV1, sequence (P50549 whole entry): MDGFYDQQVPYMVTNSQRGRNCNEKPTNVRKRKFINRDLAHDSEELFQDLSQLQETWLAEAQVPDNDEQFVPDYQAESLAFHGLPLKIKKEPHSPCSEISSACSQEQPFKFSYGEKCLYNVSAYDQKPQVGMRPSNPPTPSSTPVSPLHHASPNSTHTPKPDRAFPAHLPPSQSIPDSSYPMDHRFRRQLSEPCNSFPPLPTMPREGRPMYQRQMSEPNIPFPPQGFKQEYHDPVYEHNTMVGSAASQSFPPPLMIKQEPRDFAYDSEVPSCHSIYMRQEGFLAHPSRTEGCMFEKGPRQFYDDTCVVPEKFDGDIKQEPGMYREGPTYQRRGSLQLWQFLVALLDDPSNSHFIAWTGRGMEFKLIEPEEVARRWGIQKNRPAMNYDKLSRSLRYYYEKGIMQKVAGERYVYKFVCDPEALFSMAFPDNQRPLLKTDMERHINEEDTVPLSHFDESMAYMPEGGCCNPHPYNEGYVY
ELF4, sequence (Q99607 whole entry): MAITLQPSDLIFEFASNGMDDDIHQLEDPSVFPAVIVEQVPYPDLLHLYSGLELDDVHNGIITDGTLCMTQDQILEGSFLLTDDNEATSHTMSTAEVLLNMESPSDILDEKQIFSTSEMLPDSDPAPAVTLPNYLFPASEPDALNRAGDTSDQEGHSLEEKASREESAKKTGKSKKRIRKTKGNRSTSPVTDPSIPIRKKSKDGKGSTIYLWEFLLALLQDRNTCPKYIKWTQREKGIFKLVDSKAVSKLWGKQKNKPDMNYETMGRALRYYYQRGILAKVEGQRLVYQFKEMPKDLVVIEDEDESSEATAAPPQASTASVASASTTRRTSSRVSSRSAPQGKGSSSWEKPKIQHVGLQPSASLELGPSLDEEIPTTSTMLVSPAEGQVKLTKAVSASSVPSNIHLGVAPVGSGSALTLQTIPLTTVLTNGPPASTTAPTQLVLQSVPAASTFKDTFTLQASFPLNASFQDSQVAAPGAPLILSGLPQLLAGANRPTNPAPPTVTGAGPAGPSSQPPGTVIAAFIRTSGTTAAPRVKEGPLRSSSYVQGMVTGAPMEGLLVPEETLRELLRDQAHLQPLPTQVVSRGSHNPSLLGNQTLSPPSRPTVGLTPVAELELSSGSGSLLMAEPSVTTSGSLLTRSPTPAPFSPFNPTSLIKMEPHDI

In the case of GCGCTC, the binding signal was 1.06 fold enrichment (6-mer frequency, TF over GST control) in test [1]; 1.13 fold enrichment (6-mer frequency, TF over GST control) in test [2]; 1.04 fold enrichment (6-mer frequency, TF over GST control) in test [3]; 1.24 fold enrichment (6-mer frequency, TF over GST control) in test [4]; 1.19 fold enrichment (6-mer frequency, TF over GST control) in test [5]; 1.22 fold enrichment (6-mer frequency, TF over GST control) in test [6]. For the same sequence, the binding signal in test [7] is 1.19 fold enrichment (6-mer frequency, TF over GST control).
Take GTGTTT: the binding signal in test [1] was 1.09 fold enrichment (6-mer frequency, TF over GST control); in test [2] it was 1.14 fold enrichment (6-mer frequency, TF over GST control); in test [3] it was 1.21 fold enrichment (6-mer frequency, TF over GST control); in test [4] it was 1.18 fold enrichment (6-mer frequency, TF over GST control); in test [5], 1.11 fold enrichment (6-mer frequency, TF over GST control); in test [6] it was 1.02 fold enrichment (6-mer frequency, TF over GST control). Moreover, the binding signal in test [7] is 1.17 fold enrichment (6-mer frequency, TF over GST control); in test [8], 1.21 fold enrichment (6-mer frequency, TF over GST control).
As to GTTGCA, the binding signal in test [1] was 1.11 fold enrichment (6-mer frequency, TF over GST control); in test [2], 1.16 fold enrichment (6-mer frequency, TF over GST control); in test [3] it was 1.11 fold enrichment (6-mer frequency, TF over GST control); in test [4], 1.15 fold enrichment (6-mer frequency, TF over GST control); in test [5], 1.06 fold enrichment (6-mer frequency, TF over GST control); in test [6], 1.06 fold enrichment (6-mer frequency, TF over GST control). The binding signal in test [7] is 1.1 fold enrichment (6-mer frequency, TF over GST control); in test [8], 1.19 fold enrichment (6-mer frequency, TF over GST control).
For the sequence CGTTAC, the binding signal was 1.13 fold enrichment (6-mer frequency, TF over GST control) in test [1]; 1.08 fold enrichment (6-mer frequency, TF over GST control) in test [2]; 1.05 fold enrichment (6-mer frequency, TF over GST control) in test [3]; 1.07 fold enrichment (6-mer frequency, TF over GST control) in test [4]; 1.02 fold enrichment (6-mer frequency, TF over GST control) in test [5]; 1.02 fold enrichment (6-mer frequency, TF over GST control) in test [6]. The binding signal in test [7] is 1.04 fold enrichment (6-mer frequency, TF over GST control); in test [8], 1.17 fold enrichment (6-mer frequency, TF over GST control).
On to ACCCAA, for which the binding signal in test [1] was 1.05 fold enrichment (6-mer frequency, TF over GST control); in test [2] it was 1.08 fold enrichment (6-mer frequency, TF over GST control); in test [3], 1.2 fold enrichment (6-mer frequency, TF over GST control); in test [4] it was 1.18 fold enrichment (6-mer frequency, TF over GST control); in test [5], 1.08 fold enrichment (6-mer frequency, TF over GST control); in test [6] it was 1.13 fold enrichment (6-mer frequency, TF over GST control). The binding signal in test [7] is 1.26 fold enrichment (6-mer frequency, TF over GST control).
Take CGCTAC: the binding signal in test [1] is 1.18 fold enrichment (6-mer frequency, TF over GST control); in test [2], 1.15 fold enrichment (6-mer frequency, TF over GST control); in test [3], 1.18 fold enrichment (6-mer frequency, TF over GST control); in test [4], 1.24 fold enrichment (6-mer frequency, TF over GST control); in test [5] it was 1.2 fold enrichment (6-mer frequency, TF over GST control); in test [6], 1.25 fold enrichment (6-mer frequency, TF over GST control). The binding signal was 1.24 fold enrichment (6-mer frequency, TF over GST control) in test [7] and 1.27 fold enrichment (6-mer frequency, TF over GST control) in test [8].
For the sequence AAGTGC, the binding signal in test [1] was 1.32 fold enrichment (6-mer frequency, TF over GST control); in test [2] it was 1.33 fold enrichment (6-mer frequency, TF over GST control); in test [3], 1.5 fold enrichment (6-mer frequency, TF over GST control); in test [4], 1.29 fold enrichment (6-mer frequency, TF over GST control); in test [5], 1.21 fold enrichment (6-mer frequency, TF over GST control); in test [6], 1.35 fold enrichment (6-mer frequency, TF over GST control). The binding signal in test [7] is 1.33 fold enrichment (6-mer frequency, TF over GST control); in test [8] it was 1.25 fold enrichment (6-mer frequency, TF over GST control).
For AGCGAC, the binding signal is 1.19 fold enrichment (6-mer frequency, TF over GST control) in test [1]; 1.13 fold enrichment (6-mer frequency, TF over GST control) in test [2]; 1.19 fold enrichment (6-mer frequency, TF over GST control) in test [3]; 1.19 fold enrichment (6-mer frequency, TF over GST control) in test [4]; 1.25 fold enrichment (6-mer frequency, TF over GST control) in test [5]; 1.22 fold enrichment (6-mer frequency, TF over GST control) in test [6]. Also, the binding signal in test [7] was 1.01 fold enrichment (6-mer frequency, TF over GST control); in test [8] it was 1.12 fold enrichment (6-mer frequency, TF over GST control).
